# High-throughput results (PubChem BioAssay)
# An excerpt weighted towards active compounds, which were near 7.3% of everything screened.
# HCMV antiviral = qHTS Assay for inhibitors of the human cytomegalovirus (HCMV) | HFF cells, HCMV-luciferase reporter, 72 h; active compounds read low | activity change, negative = inhibition, % at 57.5 µM | 410,000 compounds, 4.5% hits | AID 1259415, 2018; in the data active = activity change below about -60%; inconclusive = no clear call, values can overlap the other calls; inactive = above about -39%
#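 Two compound doses tested in HFFs infected with HCMV-luciferase, MOI 1 PFU/cell, 72 h at 37C. Lysate luminescence read with OneGlo; data normalized against buffer-only and 10uM Salinomycin inhibitor controls.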
# AmpC no deterg = qHTS Inhibitors of AmpC Beta-Lactamase (assay without detergent); 330,000 compounds, 0.52% hits; AID 485341, 2010; P00811; AmpC nitrocefin hydrolysis, absorbance 480 nm, 0.0001% Triton; Potency, µM (titrated, usually from 57.1 µM), inactives show at the top dose activity change, negative = inhibition, actives largely listed as inhibitors;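 also: potency is read from the fitted curve at half-maximal effect; plate controls were no compound for no effect and no enzyme for full effect; nearly all actives have a fitted effect of over 20% in size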
# Target sequence (P00811 whole entry, looked up): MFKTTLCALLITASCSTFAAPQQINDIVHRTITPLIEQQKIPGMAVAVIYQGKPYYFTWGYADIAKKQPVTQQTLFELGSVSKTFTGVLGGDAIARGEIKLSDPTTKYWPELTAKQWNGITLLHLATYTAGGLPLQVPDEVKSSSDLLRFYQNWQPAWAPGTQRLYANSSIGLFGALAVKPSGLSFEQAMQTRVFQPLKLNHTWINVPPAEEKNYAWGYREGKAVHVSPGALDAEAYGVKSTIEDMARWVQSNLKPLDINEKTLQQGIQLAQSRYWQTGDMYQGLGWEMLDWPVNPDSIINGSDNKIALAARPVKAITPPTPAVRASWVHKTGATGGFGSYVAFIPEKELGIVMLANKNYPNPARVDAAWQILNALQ
#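 AmpC (5.3 nM in the dispensed reagent) in 20 mM phosphate pH 7.0 with 0.01% (detergent screen) or 0.0001% Triton X-100 was preincubated with compounds for 15 min at room temperature. Nitrocefin was then added from an 800 uM solution, and hydrolysis was followed at 480 nm.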
# FMDV inh = High Throughput Screening for Foot and Mouth Disease Virus Antivirals; FMDV antiviral cell-based qHTS; Potency, µM (highest dose often 57.9 µM), for the others: at the highest dose activity change, negative = inhibition, actives largely listed as inhibitors; 410,000 compounds, 1.2% hits; calls by dose curve; tested in HEK293T cells; also: read-out not given here; potency is read from the fitted curve at half-maximal effect; nearly all actives have a fitted effect of over 45% in size
# AmpC detergent = qHTS Inhibitors of AmpC Beta-Lactamase (assay with detergent); P00811; AmpC hydrolysis of nitrocefin, absorbance 480 nm, 0.01% Triton; Potency, µM (highest dose often 114 µM), for inactives: top-dose activity change, negative = inhibition, actives largely listed as inhibitors; 370,000 compounds, 0.041% hits; AID 485294, 2010;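 also: potency is read from the fitted curve at half-maximal effect; 0% = no-compound wells and -100% = no-enzyme wells; nearly all actives have a fitted effect of over 25% in size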
#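 AmpC (5.3 nM in the dispensed reagent) in 20 mM phosphate pH 7.0 with 0.01% (detergent screen) or 0.0001% Triton X-100 was preincubated with compounds for 15 min at room temperature. Nitrocefin was then added from an 800 uM solution, and hydrolysis was followed at 480 nm.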
# HCV inhibitor = qHTS Assay for Inhibitors of Hepatitis C Virus (HCV); Huh7.5.1 HCVcc-Cre infection, luciferase reporter, 44 h; Potency, µM (titrated, usually from 41.8 µM), for inactives: at the highest dose activity change, negative = inhibition, actives largely listed as inhibitors; 340,000 compounds, 3.4% hits; also: potency is read from the fitted curve at half-maximal effect
#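 Cells seeded at 1,000/well and cultured 4 h, then compounds added followed by HCVcc-Cre virus (~0.5 moi). After 44 h further culture, luciferase substrate was added, plates held 15 min at room temperature, and luminescence read for 15 sec.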
# * hit, by the source's call; ? = inconclusive; / = not tested or not shown; [ ] = another dose, or the depositor's remark. Unless noted, calls follow the shape of the dose curve; as a rule, active = well fitted curve in the direction sought with a large enough effect; inconclusive = small, poorly fitted or top-dose-only effect, or another doubt; inactive = no such curve, though single readings can be large; an effect the other way counts as inactive or inconclusive. Unless noted, % is scaled to controls: 0 for no effect and ±100 for the full control effect.
SMILES,HCMV antiviral,AmpC no deterg,FMDV inh,AmpC detergent,HCV inhibitor
O=C(Nc1nc(-c2ccco2)c(-c2ccco2)s1)C1CCC1,-14,32µM*,0%,?,?
N/C(=N\OC(=O)c1ccc(Cl)c([N+](=O)[O-])c1)c1ccccn1,-63*,28%,49%,2%,?
O=C(COc1nncc2ccccc12)Nc1ccc(F)c(F)c1,-101*,-39%,-11%,0%,20%
COc1cccc(/C=C2\SC(=S)N(CCC(=O)Nc3ccc(O)cc3)C2=O)c1,32,-29%,38%,?,?
O=C(NCCc1ccccc1)/C(=C\c1cccc([N+](=O)[O-])c1)NC(=O)c1ccco1,22,-3%,-7%,?,17%
COc1ccccc1NC(=O)Cn1ccn(-c2cccc3ccccc23)c(=O)c1=O,-23,-14%,22%,1%,-10%
C=C1CC2C(CCC3(C)C2CCC3(O)C(C)=O)C2(C)CCC(=O)C=C12 (stereo unspecified),-79*,5%,25µM*,-13%,-12%
CCOCc1cnc(C)nc1NCC(=O)c1c(C)[nH]c2ccccc12,-80*,8%,18%,-5%,21%
N#Cc1ccccc1CSc1nc2ncc(Br)cc2[nH]1,19,-49%,-2%,5%,?
O=C(COC(=O)C1(c2ccc(F)cc2)CCCC1)N1CCN(C(=O)c2ccco2)CC1,-106*,113%,?,?,?
COc1ccccc1CN1CCC2(CCC(CNC(=O)c3ccccc3N(C)C)O2)CC1 (stereo unspecified),/,/,-3%,/,/
COCC(=O)OC/C(O)=C(\C#N)c1nc2ccccc2[nH]1,-99*,-10%,?,6%,-15%
CCOc1ccc(NC(=O)CN(C)C(=O)c2cc(S(=O)(=O)N3CCCCCC3)ccc2OC)cc1OCC,0,159%,-18%,-13%,2%
COc1ccc(NC(=O)CSc2cn(CCNC(=O)c3ccc(OC)cc3)c3ccccc23)cc1,-6,/,-24%,0%,/
O=C(Nc1ccc(Oc2ccccc2)nc1)C1CCN(Cc2ccco2)CC1,-38,-17%,0%,-13%,?
O=C(CN1C(=O)c2cccc3cccc1c23)Nc1ccccc1C(=O)NCc1ccco1,-61*,/,-24%,/,-26%
Cc1cc(C)c(OCC(=O)NCC2COc3ccccc3O2)c(C)c1 (stereo unspecified),70,29%,-5%,-4%,1%
Cc1c(-c2cccc(Cl)c2)nc2ccccc2c1C(=O)OC/C(O)=C(\C#N)c1nc2ccccc2[nH]1,-82*,-40%,-25%,-3%,8.9µM*
CC(C)(C)c1ccc(OCCC(=O)Nc2cccc(S(=O)(=O)NC3=NCCCCC3)c2)cc1,-60*,42%,?,?,14µM*
Cc1ccc(/C=C/c2nc3ccccc3c(=O)[nH]2)cc1,47,-5%,16µM*,-7%,12%
CC(C)c1ccc(S(=O)(=O)N2CCC(C(=O)N3CCN(c4cccc(Cl)c4)CC3)CC2)cc1,-69*,/,-16%,/,?
COCCn1c(C)cc(C(=O)CSc2n[nH]c(N)n2)c1C,28,-12%,40%,-7%,16%
CC(=O)Nc1ccc(NC(=O)Cn2cnc(S(=O)(=O)N3CCOCC3)c2)cc1,-15,-7%,11%,4%,12%
NC(=O)c1cc([N+](=O)[O-])ccc1NCc1ccc(F)cc1,-81*,-50%,44%,-8%,2.5µM*
COc1ccc(-c2cc(C(F)(F)F)nc(S(C)(=O)=O)n2)cc1,-105*,-5%,20µM*,-1%,?
SMILES,HCMV antiviral,AmpC no deterg,FMDV inh,AmpC detergent,HCV inhibitor
O=S(=O)(CS(=O)(=O)c1ccc(Br)cc1)c1ccc(Br)cc1,-29,/,/,/,/
CCN1C(=O)CC2CCCC1C2 (stereo unspecified),3,/,-11%,/,-2%
COc1ccc(-c2nc(NC(=O)C3=NN(c4cccc(C)c4)C(=O)CC3)sc2C)cc1,-7,-35%,-17%,-2%,-13%
Cc1ccc(C)c(CN2C(=O)c3ccccc3S(=O)(=O)c3ccc(C(=O)N(C)C4CCCCC4)cc32)c1,-76*,/,20%,-8%,/
CC(CCc1ccccc1)NC(=O)CSc1n[nH]c(-c2ccccc2)n1 (stereo unspecified),-28,/,-16%,15%,/
CN(C)C(=O)CCc1ccc2c3c([nH]c2c1)[C@]1(C)[C@@H](C(=O)N2CCOCC2)C[C@H](CC(=O)NCc2cccc(C(F)(F)F)c2)C(=O)N1CC3,17,265%,-5%,/,-8%
Cc1ccc(Nc2nc3ccccc3c(=O)s2)cc1C,-73*,-27%,31%,-14%,9%
COc1ccccc1C(=O)Nc1nnc(SCc2cc(=O)c3ccccc3[nH]2)s1,-39,/,22µM*,16%,/
Cc1nn(-c2ccccc2)c(Cl)c1C(=O)NNC(=O)c1ccncc1,-35,-4%,-2%,9%,1%
COCCn1c(SCC(=O)c2ccccc2)nc2c(c1=O)SC(C)C2 (stereo unspecified),-28,4%,/,-8%,-27%
O=[N+]([O-])c1ccc(O)c(CN2CCCCCC2)c1,-2,-21%,-10%,?,8%
N#Cc1ccc2c(c1)C[C@]1(CCCCN3C(=O)c4ccccc4C3=O)Oc3c(c(=O)oc4ccc(F)cc34)C2O1,/,-23%[11.4 µM],/,1%[22.9 µM],/
CCS(=O)(=O)c1ncc(Cl)c(C(=O)Nc2ccccc2OC)n1,-20,-14%,3.5µM*,-15%,?
COc1ccc(NC(=O)C(C)N2Cc3ccccc3C2=O)cc1OC (stereo unspecified),2,/,-8%,-6%,/
N#C/C(=C(/O)COC(=O)CCC1CCCCC1)c1nc2ccccc2[nH]1,-69*,-47%,?,-12%,12%
Cc1ccccc1NC(=O)CN1C(=O)S/C(=C\c2cccn2-c2cccc(C(=O)O)c2)C1=O,-33,-12%,-10%,2%,15%
Nc1cc(-c2cccc(Br)c2)nn1Cc1ccccc1,-9,-18%,-9%,-8%,?
Cc1cnc(SCC2CCCO2)nc1C1CCCN(C(=O)C2=NNC(=O)CC2)C1 (stereo unspecified),/,/,-4%,/,/
C[C@@H]1CN([C@H](C)CO)C(=O)c2cc(NC(=O)Nc3ccc4c(c3)OCO4)ccc2O[C@H]1CN(C)Cc1ccncc1,-13,38%,-6%,/,46%
CC(C)C(=O)Nc1cccc(NC(=S)NC(=O)c2ccc(Cl)cc2)c1,-73*,-20%,?,1%,?
COC(=O)C1CN(C(=O)C(C)Oc2ccc(F)cc2)c2ccccc2O1 (stereo unspecified),9,3%,-7%,-10%,21%
Cc1ccc(C(=O)c2no[n+]([O-])c2C(=O)c2ccc(C)cc2)cc1,-99*,-52%,?,?,?
CC[C@@]1(C(=O)OC)N[C@H](CN(C)S(=O)(=O)c2ccc(OC)cc2)[C@@H]2C(=O)N(C)C(=O)[C@@H]21,-28,-5%,-23%,/,13%
NC(=O)c1cc([N+](=O)[O-])ccc1NCc1ccc(N)cc1,-6,-19%,8.9µM*,-12%,-5%
